Measurements as given in PubChem BioAssay.
Activity calls are given as the source filed them. Unless noted, the rule behind the calls is not given here.

Legend:
[1] = compounds binding Alexa647 anti-His antibody – biochemical, small-molecule microarray, 635 nm fluorescence, artefact control for SMM control protein annotation, primary screen (AID 1128); conditions: higher = more signal;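 note: score merges feature fluorescence with signal-to-noise for each printed compound spot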
[2] = tested on: Human papillomavirus type 1a E7 protein (residues 1-88); test: HPV1a E7 small-molecule binders, primary screen, biochemical, small-molecule microarray, residues 1-88, 635 nm (AID 1129); conditions: small-molecule microarray binding, fluorescence 635 nm; higher = more signal
[3] = molecular target: Focal adhesion kinase 1 (Homo sapiens) (UniProt Q05397); test: PTK2 protein binding on printed compound slides – biochemical, small-molecule microarray, 635/667 nm fluorescence, BSA, DTT, primary screen (AID 1130); conditions: 635 nm fluorescence, higher = more signal;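 note: composite of spot emission at 667 nm and signal to noise over triplicate slides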
Chain of Focal adhesion kinase 1 (Homo sapiens) (Q05397 whole entry, looked up): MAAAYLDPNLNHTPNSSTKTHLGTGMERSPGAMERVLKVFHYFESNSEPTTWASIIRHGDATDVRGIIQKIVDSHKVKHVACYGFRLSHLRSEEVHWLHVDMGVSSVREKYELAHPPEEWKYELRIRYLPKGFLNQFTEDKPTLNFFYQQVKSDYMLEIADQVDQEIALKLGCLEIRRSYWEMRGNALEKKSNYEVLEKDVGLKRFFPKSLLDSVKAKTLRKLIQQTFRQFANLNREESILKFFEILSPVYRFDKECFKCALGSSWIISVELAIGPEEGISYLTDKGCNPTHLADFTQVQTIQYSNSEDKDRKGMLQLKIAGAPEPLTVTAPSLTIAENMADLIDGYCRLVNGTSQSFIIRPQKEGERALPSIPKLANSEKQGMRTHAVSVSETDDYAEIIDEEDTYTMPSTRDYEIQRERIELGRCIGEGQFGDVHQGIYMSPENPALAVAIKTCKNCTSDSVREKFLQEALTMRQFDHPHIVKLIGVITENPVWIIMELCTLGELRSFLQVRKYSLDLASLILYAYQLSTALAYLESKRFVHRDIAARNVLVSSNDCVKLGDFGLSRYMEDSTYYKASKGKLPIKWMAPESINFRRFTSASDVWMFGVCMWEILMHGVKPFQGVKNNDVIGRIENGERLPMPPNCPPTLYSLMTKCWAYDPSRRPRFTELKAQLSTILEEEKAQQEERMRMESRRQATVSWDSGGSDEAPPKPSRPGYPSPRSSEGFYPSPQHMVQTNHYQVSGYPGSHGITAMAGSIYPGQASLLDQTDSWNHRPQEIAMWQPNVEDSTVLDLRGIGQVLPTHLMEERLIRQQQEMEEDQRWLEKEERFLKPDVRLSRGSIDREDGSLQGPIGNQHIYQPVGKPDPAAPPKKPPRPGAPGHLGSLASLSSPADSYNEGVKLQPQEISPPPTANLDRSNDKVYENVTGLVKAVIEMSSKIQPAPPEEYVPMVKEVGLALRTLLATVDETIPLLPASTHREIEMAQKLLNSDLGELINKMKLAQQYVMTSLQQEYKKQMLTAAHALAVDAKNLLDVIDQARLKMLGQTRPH

[4] = tested on: Fibrinogen (Alexa647-labelled); test: Alexa647-fibrinogen binding to printed small molecules – biochemical, small-molecule microarray, 635/667 nm fluorescence, artefact control for SMM control-protein annotation, profiling panel (AID 1131); conditions: fibrinogen-A647 binding fluorescence, higher = more signal;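 note: z-score merges 667 nm fluorescence with per-spot signal-to-noise over triplicate slides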
[5] = molecular target: Follistatin (Homo sapiens) (UniProt P19883); test: FST protein binding to printed compounds – biochemical, small-molecule microarray, 635/667 nm fluorescence, primary screen (AID 1132); conditions: 635 nm fluorescence, higher = more signal
Chain of Follistatin (Homo sapiens) (P19883 whole entry, looked up): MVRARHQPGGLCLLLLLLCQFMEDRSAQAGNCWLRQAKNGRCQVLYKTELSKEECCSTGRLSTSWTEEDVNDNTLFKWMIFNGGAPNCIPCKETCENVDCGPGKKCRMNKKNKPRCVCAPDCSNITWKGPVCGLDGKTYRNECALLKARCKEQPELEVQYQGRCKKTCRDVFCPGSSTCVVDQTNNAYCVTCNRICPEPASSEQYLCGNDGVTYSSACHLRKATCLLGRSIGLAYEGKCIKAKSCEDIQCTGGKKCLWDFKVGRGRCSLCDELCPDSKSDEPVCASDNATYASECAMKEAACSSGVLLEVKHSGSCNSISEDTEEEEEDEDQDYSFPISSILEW

[6] = molecular target: Fibroblast growth factor 2 (Homo sapiens) (UniProt P09038); test: basic fibroblast growth factor binding to printed compounds – biochemical, small-molecule microarray, 635/667 nm fluorescence, primary screen (AID 1133); conditions: FGF2, fluorescence 635/667, higher = more signal
Chain of Fibroblast growth factor 2 (Homo sapiens) (P09038 whole entry, looked up): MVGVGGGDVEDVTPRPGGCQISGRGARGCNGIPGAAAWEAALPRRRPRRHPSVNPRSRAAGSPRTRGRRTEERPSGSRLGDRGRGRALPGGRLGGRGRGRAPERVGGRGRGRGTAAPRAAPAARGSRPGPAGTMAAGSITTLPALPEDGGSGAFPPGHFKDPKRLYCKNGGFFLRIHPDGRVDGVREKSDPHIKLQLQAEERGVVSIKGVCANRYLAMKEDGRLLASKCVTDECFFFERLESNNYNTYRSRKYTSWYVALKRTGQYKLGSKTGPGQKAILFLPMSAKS

[7] = JC-1 mitochondrial potential readout, lung cancer cells – cell-based, A549, JC-1 fluorescence, basal, 24 h, 100 nL, profiling panel (AID 1138); conditions: higher = more signal;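 note: A549 lung adenocarcinoma cells under basal conditions with no added stimulus; test concentration not given here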
Lefty1 = Lefty1 protein binding to printed compounds – biochemical, small-molecule microarray, 635/667 nm fluorescence, primary screen (AID 1139); conditions: fluorescence 635/667, higher = more signal
[8] = tested on: wheat germ agglutinin (Triticum aestivum), Alexa647-labelled; test: Alexa647-WGA lectin binding to printed small molecules – biochemical, small-molecule microarray, 635/667 nm fluorescence, artefact control for SMM control-protein annotation, profiling panel (AID 1140); conditions: WGA-A647 binding, 635 nm fluorescence, higher = more signal;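 note: score merges 667 nm feature emission with signal to noise over triplicate slides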
[9] = molecular target: Luciferin 4-monooxygenase (Photinus pyralis) (UniProt P08659); test: inhibition of purified Photinus pyralis luciferase – biochemical, luminescence, purified enzyme, 2006 set, primary screen (AID 1141); conditions: purified firefly luciferase, SteadyGlo luminescence, 30 min; higher = more signal, called active from +8 up or from −8 down;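 note: cell-free assay with purified firefly luciferase at 100 ng per well in PBS; test concentration not given here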
Chain of Luciferin 4-monooxygenase (Photinus pyralis) (P08659 whole entry, looked up): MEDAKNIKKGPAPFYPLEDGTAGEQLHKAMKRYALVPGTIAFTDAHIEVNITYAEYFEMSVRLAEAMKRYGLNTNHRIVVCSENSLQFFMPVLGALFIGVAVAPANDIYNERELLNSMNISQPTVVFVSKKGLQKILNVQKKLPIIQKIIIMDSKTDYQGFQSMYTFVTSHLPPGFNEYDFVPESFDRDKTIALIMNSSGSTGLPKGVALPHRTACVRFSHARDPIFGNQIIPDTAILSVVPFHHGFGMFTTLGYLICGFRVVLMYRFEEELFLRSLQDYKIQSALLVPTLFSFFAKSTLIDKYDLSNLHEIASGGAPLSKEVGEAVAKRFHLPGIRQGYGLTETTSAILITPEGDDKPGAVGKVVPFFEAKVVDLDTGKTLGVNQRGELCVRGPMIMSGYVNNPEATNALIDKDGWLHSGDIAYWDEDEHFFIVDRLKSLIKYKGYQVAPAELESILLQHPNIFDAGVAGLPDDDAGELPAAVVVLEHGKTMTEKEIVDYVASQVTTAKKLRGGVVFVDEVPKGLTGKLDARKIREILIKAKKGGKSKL

[10] = tested on: Wnt5a (protein binding on small-molecule microarray); test: small molecules binding Wnt5a protein – biophysical, small-molecule microarray, 635/667 nm fluorescence, primary screen (AID 1142); conditions: 635 nm fluorescence, higher = more signal;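 note: fluorescence read at 667 nm with signal to noise per printed feature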
[11] = ATP-based viability of Huh7 replicon cells – cell-based, CellTiter-Glo luminescence, basal, 48 h, cytotoxicity control for HCV replication inhibitor project, primary screen (AID 1143); conditions: higher = more signal, called active from +8 up or from −8 down;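 note: Huh7 hepatoma cells carrying a hepatitis C replication reporter with no stimulus; test concentration not given here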
[12] = Pseudomonas biofilm growth suppression – PAO1 strain, BacTiter-Glo luminescence, LB-PBS, primary screen (AID 1144); conditions: P. aeruginosa PAO1 biofilm, 12 h, higher = more signal
[13] = basal CRE-LacZ reporter activity in PC12 – cell-based, unstimulated, primary screen (AID 1145); conditions: no forskolin, luminescence, 4.5 h, higher = more signal, called active from +8 up or from −8 down
[14] = forskolin-driven CRE-LacZ activity in PC12 – cell-based, CRE-LacZ reporter, forskolin-stimulated, primary screen (AID 1146); conditions: luminescence, 4.5 h, higher = more signal, called active from +8 up or from −8 down;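 note: PC12 cells with 6xCRE LacZ reporter stimulated by forskolin 10 µM; beta-galactosidase reporter signal reflecting CREB driven transcription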
[15] = molecular target: Streptavidin (Streptomyces avidinii) (UniProt P22629); test: compounds binding control protein streptavidin – biophysical, small-molecule microarray, 635/667 nm fluorescence, artefact control for SMM compound annotation, primary screen (AID 1147); conditions: higher = more signal;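 note: signal reflects streptavidin binding to arrayed compounds as a control protein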
Chain of Streptavidin (Streptomyces avidinii) (P22629 whole entry, looked up): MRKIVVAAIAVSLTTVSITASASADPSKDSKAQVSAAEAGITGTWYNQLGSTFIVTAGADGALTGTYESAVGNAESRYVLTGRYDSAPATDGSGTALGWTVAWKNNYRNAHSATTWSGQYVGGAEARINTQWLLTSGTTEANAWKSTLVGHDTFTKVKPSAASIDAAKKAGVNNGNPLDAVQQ

[16] = probe aInhba binding on compound microarray – biochemical, small-molecule microarray, 635/667 nm fluorescence, primary screen (AID 1148); conditions: higher = more signal;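 note: score merges 667nm spot fluorescence with signal-to-noise for antibody binding to printed compounds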
Torsin-1A (Homo sapiens) [17] = molecular target: Torsin-1A (Homo sapiens) (UniProt O14656); test: TOR1A wild-type binding on microarray – cell lysate, small-molecule microarray, lysate, 635/667 nm, primary screen (AID 1149); conditions: COS7 hTOR1A-WT lysate, 635 nm fluorescence, higher = more signal
Chain of Torsin-1A (Homo sapiens) (O14656 whole entry, looked up): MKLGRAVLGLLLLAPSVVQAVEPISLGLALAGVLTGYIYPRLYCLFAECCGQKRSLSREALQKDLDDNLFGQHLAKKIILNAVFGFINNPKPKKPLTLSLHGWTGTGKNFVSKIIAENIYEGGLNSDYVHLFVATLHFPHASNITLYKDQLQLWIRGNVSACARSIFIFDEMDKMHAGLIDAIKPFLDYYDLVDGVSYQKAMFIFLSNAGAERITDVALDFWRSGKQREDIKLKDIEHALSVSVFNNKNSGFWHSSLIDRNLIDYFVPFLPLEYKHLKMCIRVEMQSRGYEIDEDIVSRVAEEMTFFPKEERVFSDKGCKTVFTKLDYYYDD

Torsin-1A (Homo sapiens) [18] = molecular target: Torsin-1A (Homo sapiens) (UniProt O14656); test: torsin A mutant lysate binding on microarrays – cell lysate, small-molecule microarray, COS7 lysate, 635/667 nm fluorescence, primary screen (AID 1150); conditions: COS7 hTOR1A mutant lysate, 635 nm fluorescence, higher = more signal;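 note: score pools 667 nm emission and signal to noise measuring lysate protein binding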
[19] = tested on: Sonic hedgehog protein (Shh); test: Sonic hedgehog microarray binding compounds – biochemical, small-molecule microarray, 635/667 nm fluorescence, primary screen (AID 1151); conditions: 635 nm fluorescence, higher = more signal;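 note: Shh protein binding to compounds spotted on small-molecule microarray slides; score combines spot fluorescence intensity with signal-to-noise across triplicate slides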

SMILES | composite z-score [1] | composite z-score [2] | composite z-score [3] | composite z-score [4] | composite z-score [5] | composite z-score [6] | z-score [7] | composite z-score (Lefty1) | composite z-score [8] | z-score [9] | composite z-score [10] | z-score [11] | z-score [12] | z-score [13] | z-score [14] | composite z-score [15] | composite z-score [16] | composite z-score (Torsin-1A (Homo sapiens) [17]) | composite z-score (Torsin-1A (Homo sapiens) [18]) | composite z-score [19]
CCOC(=O)N1C(c2ccc(OCCCO)cc2)=NC(C(=O)OC)N1C(=O)OCC (stereo not given) | 0.369 | 1.2 | 0.454 | 0.864 | 1.31 | 0.955 | -0.541 | 1.07 | 0.669 | -1.45 (inactive) | 0.506 | -2.41 (inactive) | -1.33 (inactive) | 0.139 (inactive) | 0.666 (inactive) | 0.829 | 0.0614 | 0.497 | 0.36 | 1.13
C[N+](C)(C)CCCC[C@@H]1NC(=O)[C@H]2C[C@@H](C(=O)O)[C@@H](c3cccc(OCCO)c3)N2C1=O | 3.61 | 1.21 | 2.21 | 0.973 | 1.15 | 0.9 | 0.455 | 0.804 | 1.57 | -0.317 (inactive) | 1.93 | 0.0605 (inactive) | 0.308 (inactive) | -0.138 (inactive) | 0.629 (inactive) | 3.77 | 0.893 | 1.95 | 2.13 | 1.4
CC(C)CNC(=O)[C@@]1(C)c2ccccc2C(=O)N(C(C)C)[C@H]1c1ccc(CO)cc1 | -0.105 | -1.79 | 0.175 | -1.07 | -0.0856 | -0.379 | -0.265 | -0.353 | -0.148 | 0.691 (inactive) | -0.16 | 1.09 (inactive) | 0.15 (inactive) | -0.179 (inactive) | -0.568 (inactive) | -1.36 | -0.187 | -0.633 | -1.63 | -0.542
CC(C)C(CO)N1C(=O)[C@@H]2[C@H]3C(=O)OCC=C[C@H]3OC23C=CCN(c2ccc4ccccc4c2)C(=O)[C@@H]13 (stereo not given in full) | -0.151 | -1.29 | -0.493 | -0.581 | -0.851 | -1.18 | 0.742 | -0.842 | -0.328 | -0.194 (inactive) | -0.0522 | -0.372 (inactive) | 2.05 (inactive) | 0.732 (inactive) | 0.755 (inactive) | -0.818 | -0.179 | -0.905 | -2.07 | -0.506
CC[C@@H]1C=C(C(=O)O)[C@H](c2ccc(C(C)C)cc2)N1S(=O)(=O)c1ccc(C)cc1 | 2.08 | 1.21 | 1.17 | 1.03 | 0.919 | 0.52 | -1.25 | 0.0565 | 1.35 | 0.734 (inactive) | 0.764 | -0.822 (inactive) | 0.448 (inactive) | -0.0137 (inactive) | -0.0578 (inactive) | 0.939 | 0.432 | 0.145 | 1.22 | 0.34
O=C1C2C=CC(C(O)C3CC=CCC3)N(n3cnnc3)C2C(=O)N1Cc1ccccc1 (stereo not given) | 0.794 | -0.288 | 0.559 | 0.909 | -0.439 | -1.14 | -0.704 | -1.07 | 0.451 | 0.934 (inactive) | -0.149 | 0.227 (inactive) | 0.356 (inactive) | 0.332 (inactive) | 0.705 (inactive) | 0.0704 | -0.128 | 0.187 | -0.0519 | -0.183
[N-]=[N+]=NCc1ccccc1[C@H]1OC(c2ccc(OCCCO)cc2)=N[C@@]1(Cc1ccccc1)C(=O)NCC(O)CO (stereo not given in full) | 1.86 | 1.25 | 1.08 | 0.726 | 0.474 | -0.0723 | 1.2 | -0.994 | 0.486 | 0.142 (inactive) | 0.11 | -2.11 (inactive) | -0.737 (inactive) | 0.96 (inactive) | 0.452 (inactive) | 0.496 | 0.296 | 0.379 | 0.894 | -0.76
O=C(CS)NCCCCCNC(=O)[C@H]1C[C@H]2C(=O)N[C@@H](Cc3ccccc3)C(=O)N2[C@H]1c1cccc(OCCO)c1 | 2.51 | 1.16 | 0.181 | 0.748 | 1.37 | 1.77 | 1.17 | 1.45 | 0.788 | -2.3 (inactive) | 0.306 | -0.178 (inactive) | -0.388 (inactive) | 0.696 (inactive) | -0.0595 (inactive) | -0.304 | 0.0439 | 0.88 | 0.822 | 1.83
C=C(CCCC)C(=O)CC[C@H](OC(C)=O)c1ccc(CO)o1 | -0.273 | 0.228 | -0.0408 | -0.332 | 1.03 | 0.361 | -0.0332 | 0.861 | -0.276 | -1.77 (inactive) | 0.0631 | -3.11 (inactive) | -0.312 (inactive) | 0.508 (inactive) | -0.79 (inactive) | -0.264 | -0.0427 | -0.423 | 0.794 | 1.99
COCCCNC(=O)[C@@]1(C)c2ccccc2C(=O)N(Cc2ccccc2)[C@H]1c1ccc(CO)cc1 | 0.909 | 0.0047 | 0.101 | -0.678 | 0.0033 | -0.992 | -0.939 | -0.635 | -0.505 | -0.0137 (inactive) | -0.811 | -4.52 (inactive) | -0.453 (inactive) | -0.295 (inactive) | -0.463 (inactive) | -0.944 | -0.0963 | -2.72 | 2.16 | 0.182
